Measurements from PubChem BioAssay (EPA / NIEHS).
Active and inactive are the calls of the source. Rule for the calls: active = hit-call score of the fitted dose curve at least 0.9, where 1 is the maximum; inactive = score below 0.9.

Assays:
Settings in all cases: mRNA level, 48 h; actives raise or lower the signal
[1] = read-out: DNA damage-inducible transcript 3 (DDIT3), DDIT3 (gene 1649); experiment: LTEA_HepaRG_DDIT3: Life Technologies and Expression Analysis (LTEA) Assay for DNA damage-inducible transcript 3 (DDIT3) using HepaRG (AID 2283488)
Procedure, shortened: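 Cells are human HepaRG liver cells treated for 48 h with eight half-log concentrations up to 100 uM in 0.5% DMSO. Transcript levels come from qRT-PCR normalized to three housekeeping genes, with activity fitted in both directions relative to vehicle.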

[2] = read-out: Early growth response protein 1 (EGR1) transcription factor, EGR1 (gene 1958); experiment: LTEA_HepaRG_EGR1: Life Technologies and Expression Analysis (LTEA) Assay for Early growth response protein 1 (EGR1) transcription factor using HepaRG (AID 2283490)
Procedure, shortened: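 EGR1 expression change in human HepaRG after 48 h chemical exposure, assessed by housekeeping-normalized qRT-PCR; concentration-response up to 100 uM, fitted in both directions against DMSO controls.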

[3] = read-out: Ezrin (EZR), EZR (gene 7430); experiment: LTEA_HepaRG_EZR: Life Technologies and Expression Analysis (LTEA) Assay for Ezrin (EZR) using HepaRG (AID 2283491)
Procedure, shortened: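 HepaRG, 48 h chemical exposure, 8-pt half-log series from 100 uM, 0.5% DMSO vehicle, duplicates. Read-out: EZR mRNA by TaqMan qRT-PCR (Fluidigm array), housekeeping-normalized; bidirectional curve fit vs DMSO baseline.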

[4] = read-out: Cytochrome P450 3A7 (Homo sapiens) (UniProt P24462); experiment: LTEA_HepaRG_CYP3A7: Life Technologies and Expression Analysis (LTEA) Assay for CYP3A7 using HepaRG (AID 2283492)
Procedure, shortened: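 qRT-PCR of CYP3A7 in HepaRG lysates after 48 h treatment; concentration-response (8 points, max 100 uM) analysed bidirectionally relative to 0.5% DMSO controls.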

CYP3A5 (gene 1577) = experiment: LTEA_HepaRG_CYP3A5: Life Technologies and Expression Analysis (LTEA) Assay for CYP3A5 using HepaRG (AID 2283493)
Procedure, shortened: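 Human HepaRG hepatic cells receive 48 h chemical treatment at eight concentrations (half-log steps from 100 uM) in 0.5% DMSO. Expression of CYP3A5 is quantified by Fluidigm qRT-PCR and normalized to three reference genes.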

[5] = read-out: Fatty Acid-Binding Protein 1 (FABP1), FABP1 (gene 2168); experiment: LTEA_HepaRG_FABP1: Life Technologies and Expression Analysis (LTEA) Assay for Fatty Acid-Binding Protein 1 (FABP1) using HepaRG (AID 2283494)
Procedure, shortened: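 Values reflect bidirectional concentration-response fitting of FABP1 mRNA change against 0.5% DMSO controls. Human HepaRG cultures received eight half-log doses (top 100 uM) for 48 h; expression quantified by TaqMan qRT-PCR with housekeeping-gene normalization.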

[6] = read-out: Cytochrome P450 4A22 (Homo sapiens) (UniProt Q5TCH4); experiment: LTEA_HepaRG_CYP4A22: Life Technologies and Expression Analysis (LTEA) Assay for Cytochrome P450 4A22 (CYP4A22) using HepaRG (AID 2283495)
Procedure, shortened: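 Concentration-response (8 points, max 100 uM, 0.5% DMSO) in human HepaRG liver cells after 48 h exposure. CYP4A22 mRNA by TaqMan qRT-PCR with housekeeping-gene normalization.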

[7] = read-out: Cytochrome P450 7A1 (Homo sapiens) (UniProt P22680); experiment: LTEA_HepaRG_CYP7A1: Life Technologies and Expression Analysis (LTEA) Assay for Cytochrome P450 7A1 (CYP7A1) using HepaRG (AID 2283496)
Procedure, shortened: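 HepaRG, 48 h exposure, 8-pt half-log series from 100 uM, 0.5% DMSO vehicle, duplicates. Readout: TaqMan qRT-PCR mRNA vs three housekeeping genes; bidirectional curve fit against DMSO baseline.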

[8] = read-out: Glutathione S-Transferase (GSTA2), GSTA2 (gene 2939); experiment: LTEA_HepaRG_GSTA2: Life Technologies and Expression Analysis (LTEA) Assay for Glutathione S-Transferase (GSTA2) using HepaRG (AID 2283497)
Procedure, shortened: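 Oxidative-stress marker GSTA2 is quantified by TaqMan qRT-PCR in HepaRG cultures treated 48 h across an eight-point range to 100 uM. Expression is normalized to endogenous controls and compared with 0.5% DMSO vehicle.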

[9] = read-out: Glutamate-cysteine ligase catalytic (GCLC), GCLC (gene 2729); experiment: LTEA_HepaRG_GCLC: Life Technologies and Expression Analysis (LTEA) Assay for Glutamate-cysteine ligase catalytic (GCLC) using HepaRG (AID 2283498)
Procedure, shortened: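 Oxidative-stress marker GCLC is measured as mRNA change in human HepaRG liver cells after 48 h chemical treatment in 0.5% DMSO, eight concentrations from 100 uM. Activity is fitted bidirectionally against vehicle.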

[10] = read-out: growth arrest and DNA damage 45 (GADD45G), GADD45G (gene 10912); experiment: LTEA_HepaRG_GADD45G: Life Technologies and Expression Analysis (LTEA) Assay for growth arrest and DNA damage 45 (GADD45G) using HepaRG (AID 2283499)
Procedure, shortened: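 Concentration-response in HepaRG: 48 h dosing, 0.5% DMSO, highest level 100 uM. GADD45G expression by qRT-PCR, normalised to endogenous controls; bidirectional fit to DMSO.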

[11] = read-out: Glutamate-cysteine ligase regulatory (GCLM), GCLM (gene 2730); experiment: LTEA_HepaRG_GCLM: Life Technologies and Expression Analysis (LTEA) Assay for Glutamate-cysteine ligase regulatory (GCLM) using HepaRG (AID 2283500)
Procedure, shortened: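 Endpoint is GCLM transcript level by qRT-PCR, normalized to three housekeeping genes, after 48 h chemical exposure of human HepaRG cells (0.5% DMSO vehicle, top 100 uM, half-log dilutions). Fitting was bidirectional relative to DMSO.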

[12] = read-out: Glutathione S-transferase M3 (GSTM3), GSTM3 (gene 2947); experiment: LTEA_HepaRG_GSTM3: Life Technologies and Expression Analysis (LTEA) Assay for Glutathione S-transferase M3 (GSTM3) using HepaRG (AID 2283501)
Procedure, shortened: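 Expression of GSTM3 is determined by qRT-PCR in human liver HepaRG cells treated 48 h with an 8-point half-log range from 100 uM in 0.5% DMSO.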

[13] = read-out: Heat shock 70 kDa protein 1 (HSPA1A), gene 3303; experiment: LTEA_HepaRG_HSPA1A: Life Technologies and Expression Analysis (LTEA) Assay for Heat shock 70 kDa protein 1 (HSPA1A) using HepaRG (AID 2283502)
Procedure, shortened: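 Cells were plated and cultured for 48 h, then switched to serum-free induction medium. Chemicals were added at eight half-log concentrations up to 100 uM for 48 h. RNA was then isolated and HSPA1A measured by qRT-PCR with bidirectional curve fitting against DMSO.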

[14] = read-out: 3-Hydroxy-3-Methylglutaryl-CoA Synthase 2 (HMGCS2), HMGCS2 (gene 3158); experiment: LTEA_HepaRG_HMGCS2: Life Technologies and Expression Analysis (LTEA) Assay for 3-Hydroxy-3-Methylglutaryl-CoA Synthase 2 (HMGCS2) using HepaRG (AID 2283504)
Procedure, shortened: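 This steatosis marker was read as HMGCS2 mRNA change in HepaRG cells treated 48 h with up to 100 uM chemical. Normalisation used housekeeping genes; activity in either direction was fitted relative to 0.5% DMSO vehicle.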

HGF (gene 3082) = experiment: LTEA_HepaRG_HGF: Life Technologies and Expression Analysis (LTEA) Assay for Hepatocyte Growth Facto (HGF) using HepaRG (AID 2283505)
Procedure, shortened: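 Using HepaRG monolayers kept in 0.5% DMSO, chemicals were tested in duplicate over eight half-log concentrations from 100 uM for 48 h. Endpoint: HGF mRNA change relative to DMSO, normalized to ACTB/GAPDH/POLR2A.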

[15] = read-out: Insulin Like Growth Factor 1 (IGF1), IGF1 (gene 3479); experiment: LTEA_HepaRG_IGF1: Life Technologies and Expression Analysis (LTEA) Assay for Insulin Like Growth Factor 1 (IGF1) using HepaRG (AID 2283506)
Procedure, shortened: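 Cells are thawed, plated and cultured 48 h, then exposed in duplicate to chemical (highest 100 uM, half-log steps, 0.5% DMSO) for another 48 h. Total RNA is analysed by Fluidigm qRT-PCR for IGF1 expression relative to vehicle.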

[16] = read-out: Intercellular Adhesion Molecule 1 (ICAM1), ICAM1 (gene 3383); experiment: LTEA_HepaRG_ICAM1: Life Technologies and Expression Analysis (LTEA) Assay for Intercellular Adhesion Molecule 1 (ICAM1) using HepaRG (AID 2283507)
Procedure, shortened: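 Using the human liver line HepaRG, compounds are tested in duplicate over 48 h at concentrations up to 100 uM. Expression is determined by TaqMan qRT-PCR, normalized to endogenous controls, and analysed relative to 0.5% DMSO vehicle.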

[17] = read-out: Hypoxia-inducible factor 1-alpha (Homo sapiens) (UniProt Q16665); experiment: LTEA_HepaRG_HIF1A: Life Technologies and Expression Analysis (LTEA) Assay for Hypoxia-inducible factor 1 (HIF1A) Trancription factor using HepaRG (AID 2283503)
Procedure, shortened: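 HIF1A transcript level read by qRT-PCR (ACTB, GAPDH, POLR2A normalization) after 48 h chemical exposure of HepaRG cultures. Eight half-log concentrations, top 100 uM, 0.5% DMSO vehicle, duplicates; bidirectional curve fit against DMSO baseline.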

Measured: AC50

Chain of Cytochrome P450 3A7 (Homo sapiens) (P24462 whole entry, looked up): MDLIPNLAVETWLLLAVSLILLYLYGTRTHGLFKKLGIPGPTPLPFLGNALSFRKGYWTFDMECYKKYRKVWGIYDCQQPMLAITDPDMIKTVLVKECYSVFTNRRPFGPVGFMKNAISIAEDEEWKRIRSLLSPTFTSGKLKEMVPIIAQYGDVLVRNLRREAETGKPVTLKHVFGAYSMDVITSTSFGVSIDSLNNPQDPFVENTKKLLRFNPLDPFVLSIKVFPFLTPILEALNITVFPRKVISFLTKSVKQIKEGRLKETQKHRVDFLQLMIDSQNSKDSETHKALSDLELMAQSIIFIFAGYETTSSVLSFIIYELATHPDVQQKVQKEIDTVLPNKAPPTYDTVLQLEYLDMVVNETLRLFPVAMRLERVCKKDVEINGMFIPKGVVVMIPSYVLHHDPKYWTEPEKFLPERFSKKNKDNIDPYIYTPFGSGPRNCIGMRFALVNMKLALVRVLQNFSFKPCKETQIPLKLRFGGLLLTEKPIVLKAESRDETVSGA
Chain of Hypoxia-inducible factor 1-alpha (Homo sapiens) (Q16665 whole entry, looked up): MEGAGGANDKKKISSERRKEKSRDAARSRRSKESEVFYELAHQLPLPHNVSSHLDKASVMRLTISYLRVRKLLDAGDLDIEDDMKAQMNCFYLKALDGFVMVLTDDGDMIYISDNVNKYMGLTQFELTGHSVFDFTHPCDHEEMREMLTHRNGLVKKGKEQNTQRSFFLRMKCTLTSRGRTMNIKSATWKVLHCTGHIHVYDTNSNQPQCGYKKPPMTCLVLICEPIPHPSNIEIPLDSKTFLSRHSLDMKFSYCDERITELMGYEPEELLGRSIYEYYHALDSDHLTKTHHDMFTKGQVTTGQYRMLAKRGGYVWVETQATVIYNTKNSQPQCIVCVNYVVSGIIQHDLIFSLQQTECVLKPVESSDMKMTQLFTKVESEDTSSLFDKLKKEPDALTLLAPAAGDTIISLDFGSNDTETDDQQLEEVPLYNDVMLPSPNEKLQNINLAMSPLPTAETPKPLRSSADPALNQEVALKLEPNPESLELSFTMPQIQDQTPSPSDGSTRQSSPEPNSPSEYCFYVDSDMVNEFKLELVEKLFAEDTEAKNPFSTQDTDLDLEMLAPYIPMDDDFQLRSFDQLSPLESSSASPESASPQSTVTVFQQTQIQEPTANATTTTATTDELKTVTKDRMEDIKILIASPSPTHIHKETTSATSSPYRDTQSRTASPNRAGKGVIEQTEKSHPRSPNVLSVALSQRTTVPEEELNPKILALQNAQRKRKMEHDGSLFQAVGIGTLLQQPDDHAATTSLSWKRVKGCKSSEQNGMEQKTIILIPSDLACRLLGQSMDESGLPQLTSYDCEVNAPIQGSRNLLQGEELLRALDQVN

CC[C@H](c1ccc(O)cc1)[C@@H](CC)c1ccc(O)cc1
active: [2] 78.7 µM | [3] 88.4 µM | CYP3A5 (gene 1577) 70.3 µM | [5] 80.7 µM | [7] 78.8 µM | [8] 87.3 µM | [9] 79.8 µM | [10] 66.3 µM | [11] 70.2 µM | [13] 94.4 µM | [14] 79.4 µM | [15] 86.3 µM
inactive: [1] | [4] | [6] | [12] | HGF (gene 3082) | [16]

O=C(OCCOCCOC(=O)c1ccccc1)c1ccccc1
not listed: CYP3A5 (gene 1577)
inactive: all other assays above

CCCCCCCCCCCCc1ccccc1S(=O)(=O)O
inactive: [2] | [3] | [9] | [10] | [12] | HGF (gene 3082)
active: [1] 62.1 µM | [4] 88 µM | [5] 66.4 µM | [6] 79.6 µM | [7] 93.7 µM | [8] 80.3 µM | [11] 50 µM | [13] 13 µM | [17] 14.4 µM | [14] 83.1 µM | [15] 38.9 µM | [16] 82.1 µM

OCCC(F)(F)C(F)(F)C(F)(F)C(F)(F)C(F)(F)C(F)(F)C(F)(F)C(F)(F)F
not listed: CYP3A5 (gene 1577)
inactive: all other assays above

c1ccc2cc3c(ccc4ccccc43)cc2c1
active: [1] 17.7 µM | [2] 27.9 µM | [4] 15.7 µM | CYP3A5 (gene 1577) 7.18 µM | [5] 21.7 µM | [6] 26 µM | [7] 20.6 µM | [8] 8.52 µM | [10] 15.5 µM | [11] 38.8 µM | [14] 19.7 µM | [15] 20.1 µM
inactive: [3] | [9] | [12] | [13] | [17] | HGF (gene 3082) | [16]

C=C(C)C(=O)OCCC(F)(F)C(F)(F)C(F)(F)C(F)(F)C(F)(F)C(F)(F)F
not listed: CYP3A5 (gene 1577)
inactive: all other assays above

Cc1oc(-c2ccccc2)nc1CCOc1ccc(C[C@H](Nc2ccccc2C(=O)c2ccccc2)C(=O)O)cc1
active: [1] 14.1 µM | [2] 87.9 µM | [3] 70 µM | [4] 25.7 µM | [5] 23.1 µM | [6] 0.189 µM | [7] 23.4 µM | [8] 23.4 µM | [9] 64 µM | [10] 0.0219 µM | [12] 27.9 µM | [13] 16.2 µM | [17] 30.8 µM | [14] 22.8 µM | HGF (gene 3082) 15.8 µM | [15] 12.4 µM | [16] 26.8 µM
inactive: [11]
